# Laboratory results taken from PubChem BioAssay.
# The source made the active and inactive calls.
# Experiments:
# [1] = tested on: Plasmodium falciparum Sir2 (PF13_0152, Sir2A); experiment: pfSir2 binders on small-molecule microarrays, primary screen, biochemical, small-molecule microarray, 635 nm fluorescence (AID 1098); conditions: small-molecule microarray binding, fluorescence 635 nm; higher = more signal;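 note: score merges spot fluorescence intensity with its signal-to-noise ratio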
# [2] = small-molecule microarray binders of probe aDKK1, primary screen, biochemical, biotinylated probe, 635/667 nm fluorescence (AID 1099); conditions: higher = more signal;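 note: score merges 667nm spot fluorescence with signal to noise across triplicate slides; reference of the scale not given here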
# [3] = small-molecule microarray binders of probe aCHRDL2, primary screen, biochemical, biotinylated probe, 635/667 nm fluorescence (AID 1100); conditions: higher = more signal
# [4] = splicing luciferase reporter signal modulators, primary screen, spliceosome inhibition project, cell-based, HEK293, splice +/- reporter (AID 1101); conditions: luminescence, 24 h, higher = more signal, called active from +8 up or from −8 down;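 note: HEK293 cells carrying a splicing-competent luciferase reporter gene; test concentration not given here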
# [5] = target: Fibroblast growth factor 10 (Homo sapiens) (UniProt O15520); experiment: FGF10 binders on small-molecule microarrays, primary screen, biochemical, small-molecule microarray, 635 nm fluorescence (AID 1102); conditions: FGF10 binding, fluorescence 635 nm, higher = more signal
# [6] = tested on: glycogen synthase kinase-3 (GSK3A per assay name; protocol says GSK3B); experiment: GSK3 binders on small-molecule microarrays, primary screen, biochemical, small-molecule microarray, 635 nm fluorescence, GSK3A (AID 1103); conditions: small-molecule microarray binding, fluorescence 635 nm; higher = more signal; note: the record names both GSK3A and GSK3B
# [7] = target: Epidermal growth factor receptor (Homo sapiens) (UniProt P00533); experiment: EGFR binders on small-molecule microarrays, primary screen, biochemical, small-molecule microarray, 635 nm fluorescence (AID 1104); conditions: EGFR binding, higher = more signal;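 note: score merges 667 nm emission intensity with spot signal to noise over triplicate slides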
# [8] = target: Follistatin-related protein 3 (Homo sapiens) (UniProt O95633); experiment: FSTL3 binders on small-molecule microarrays, primary screen, biochemical, small-molecule microarray, 635 nm fluorescence (AID 1105); conditions: FSTL3 binding, higher = more signal;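 note: score merges emission near 667 nm and signal to noise per printed spot across three slides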
# [9] = target: Dickkopf-related protein 1 (Homo sapiens) (UniProt O94907); experiment: DKK1 binders on small-molecule microarrays, primary screen, biochemical, small-molecule microarray, 635 nm fluorescence scan (AID 1106); conditions: DKK1 binding, higher = more signal;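 note: score merges emission near 667 nm with signal to noise over three replicate slides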
# [10] = tested on: Inhibin beta A chain (activin A); experiment: INHBA (activin A) binders on microarrays, primary screen, biochemical, small-molecule microarray, 635 nm fluorescence scan (AID 1107); conditions: small-molecule microarray binding, higher = more signal;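 note: mouse activin A protein probed at 4.33 µg/mL on printed slides; score merges bound-protein fluorescence near 667 nm with spot signal-to-noise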
# Epidermal growth factor receptor (Homo sapiens), sequence (P00533 whole entry, looked up): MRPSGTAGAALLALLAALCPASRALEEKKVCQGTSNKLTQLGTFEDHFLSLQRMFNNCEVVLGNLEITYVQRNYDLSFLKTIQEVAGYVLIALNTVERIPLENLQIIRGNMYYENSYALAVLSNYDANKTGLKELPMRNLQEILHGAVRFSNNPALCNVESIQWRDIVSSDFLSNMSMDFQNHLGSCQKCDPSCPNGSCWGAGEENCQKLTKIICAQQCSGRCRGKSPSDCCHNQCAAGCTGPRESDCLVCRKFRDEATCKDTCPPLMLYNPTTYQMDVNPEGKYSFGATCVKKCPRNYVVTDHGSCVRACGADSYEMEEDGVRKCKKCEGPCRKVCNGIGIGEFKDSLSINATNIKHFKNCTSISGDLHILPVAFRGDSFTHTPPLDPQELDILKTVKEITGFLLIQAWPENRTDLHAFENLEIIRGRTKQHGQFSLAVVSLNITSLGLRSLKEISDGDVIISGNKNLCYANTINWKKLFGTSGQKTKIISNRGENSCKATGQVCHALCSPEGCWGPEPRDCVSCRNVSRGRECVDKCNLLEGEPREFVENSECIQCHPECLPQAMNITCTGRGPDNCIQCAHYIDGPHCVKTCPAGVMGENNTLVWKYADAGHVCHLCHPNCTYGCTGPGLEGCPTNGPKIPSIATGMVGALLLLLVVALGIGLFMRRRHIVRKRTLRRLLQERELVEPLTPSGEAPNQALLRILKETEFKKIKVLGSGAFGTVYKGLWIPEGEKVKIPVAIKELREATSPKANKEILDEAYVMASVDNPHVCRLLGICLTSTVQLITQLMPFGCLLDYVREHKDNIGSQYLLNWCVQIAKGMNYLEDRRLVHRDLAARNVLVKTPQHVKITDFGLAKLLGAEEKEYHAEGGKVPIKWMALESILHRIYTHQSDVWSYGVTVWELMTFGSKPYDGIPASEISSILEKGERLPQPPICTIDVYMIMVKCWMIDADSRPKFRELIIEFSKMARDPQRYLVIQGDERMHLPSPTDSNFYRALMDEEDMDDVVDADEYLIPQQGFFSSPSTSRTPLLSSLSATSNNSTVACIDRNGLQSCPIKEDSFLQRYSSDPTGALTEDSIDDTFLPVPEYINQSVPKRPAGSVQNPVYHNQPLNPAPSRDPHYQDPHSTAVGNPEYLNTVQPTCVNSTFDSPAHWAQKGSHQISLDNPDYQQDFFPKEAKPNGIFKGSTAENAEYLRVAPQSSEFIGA
# Fibroblast growth factor 10 (Homo sapiens), sequence (O15520 whole entry, looked up): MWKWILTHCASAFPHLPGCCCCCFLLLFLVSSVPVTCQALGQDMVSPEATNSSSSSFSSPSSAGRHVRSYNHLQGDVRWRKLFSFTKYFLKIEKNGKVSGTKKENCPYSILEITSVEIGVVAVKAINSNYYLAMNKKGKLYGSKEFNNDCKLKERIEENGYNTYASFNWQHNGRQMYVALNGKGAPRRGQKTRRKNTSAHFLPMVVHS
# Dickkopf-related protein 1 (Homo sapiens), sequence (O94907 whole entry, looked up): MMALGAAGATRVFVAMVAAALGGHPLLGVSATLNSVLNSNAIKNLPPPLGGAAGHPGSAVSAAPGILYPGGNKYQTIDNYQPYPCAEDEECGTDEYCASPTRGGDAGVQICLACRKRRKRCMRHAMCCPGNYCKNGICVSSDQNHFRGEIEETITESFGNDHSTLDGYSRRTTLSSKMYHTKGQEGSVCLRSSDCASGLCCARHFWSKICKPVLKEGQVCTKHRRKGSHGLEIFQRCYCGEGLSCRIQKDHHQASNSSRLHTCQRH
# Follistatin-related protein 3 (Homo sapiens), sequence (O95633 whole entry, looked up): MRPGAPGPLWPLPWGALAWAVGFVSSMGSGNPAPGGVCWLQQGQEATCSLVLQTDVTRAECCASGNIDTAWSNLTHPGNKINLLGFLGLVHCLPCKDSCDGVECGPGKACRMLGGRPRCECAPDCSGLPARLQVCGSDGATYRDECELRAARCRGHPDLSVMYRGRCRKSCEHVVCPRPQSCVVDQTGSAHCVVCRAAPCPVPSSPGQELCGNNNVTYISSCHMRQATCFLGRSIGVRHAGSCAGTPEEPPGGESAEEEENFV
SMILES,composite z-score [1],composite z-score [2],composite z-score [3],z-score [4],composite z-score [5],composite z-score [6],composite z-score [7],composite z-score [8],composite z-score [9],composite z-score [10]
C=CCOC(=O)[C@H]1[C@@H]2C(=O)O[C@@H](c3ccccc3)[C@@H](c3ccccc3)N2[C@@H](c2ccc(OCCOC(=O)[C@H]3C[C@H]4C(=O)N[C@@H](Cc5ccccc5)C(=O)N4[C@H]3c3cccc(OCCO)c3)cc2)[C@]12C(=O)Nc1ccc(I)cc12,1.12,-0.298,-0.0762,0.959 (inactive),1.24,1.28,0.536,1.29,0.759,0.17
COCCOC(=O)N1C(=O)[C@@]2(c3cc(C#CC4(O)CCCCCC4)ccc31)[C@H](C(N)=O)[C@H]1C(=O)O[C@H](c3ccccc3)[C@H](c3ccccc3)N1[C@@H]2c1ccc(O)cc1,1.16,-0.116,-0.0074,-0.538 (inactive),1.09,1.01,0.406,1.28,0.489,0.496
COC(=O)[C@@]1(Cc2ccccc2)[C@H]2c3cc(C(=O)N4CCCC4)n(Cc4cc(F)cc5c4OCOC5)c3C[C@H]2CN1C(=O)c1ccccc1,1.54,0.513,1.1,-0.955 (inactive),1.22,0.0232,-0.12,0.286,-0.66,0.538
O=C(CCCCCCC(=O)Nc1ccccc1)N/N=C/c1ccccc1,0.45,-0.176,-0.311,-0.519 (inactive),-0.136,-0.401,0.0504,-0.41,0.328,0.18
C[C@]1(C(=O)NCCN2CCOCC2)c2ccccc2C(=O)N(Cc2ccc(OC(F)(F)F)cc2)[C@H]1c1ccc(CO)cc1,0.654,-0.103,0.604,0.396 (inactive),-0.564,-0.254,-1.39,-0.381,-1.33,-0.017
COCCOC(=O)N1C(=O)[C@@]2(c3cc(C#Cc4ccc(OC)cc4)ccc31)[C@H](C(=O)N1CCN(c3ncccn3)CC1)[C@H]1C(=O)O[C@H](c3ccccc3)[C@H](c3ccccc3)N1[C@@H]2c1ccccc1OCCO,0.625,-0.0221,0.221,-0.562 (inactive),0.343,-0.142,0.139,-0.181,-0.163,0.443
C=C(CCCC)C(=O)CC[C@@H](OC(=O)c1cccnc1)c1ccccc1OCCO,0.996,-0.0709,0.515,4.97 (inactive),0.341,-0.164,-0.183,0.296,-0.265,1.16
CCOC(=O)[C@@H]1[C@@H]2C(=O)N(CC)C(=O)[C@@H]2C[C@@H]1Sc1ccccc1,0.667,0.19,0.0774,1.33 (inactive),0.448,0.177,0.169,0.446,-0.174,0.0622
CC(C)(C)OC(=O)CC[C@@]1(C(=O)O)N=C(c2ccc(OCCCO)cc2)O[C@@H]1c1ccccc1CN=[N+]=[N-],1.16,1,0.602,-0.326 (inactive),0.0038,0.396,-0.207,-0.43,-0.689,1.08
C=CCC(OC(C)=O)[C@@H]1[C@@H](N(Cc2ccc(-c3ccccc3)cc2)C(=O)c2cccc3ccccc23)c2cc(OCCCO)ccc2N1C(=O)Cc1ccc2ccccc2c1 (stereo not given in full),-0.417,0.122,0.425,-0.862 (inactive),0.0665,-0.202,-0.062,-0.0827,-0.169,0.796
COc1ccc([Si](C)(C)[C@H]2[C@H](CCO)O[C@@]3(C(=O)N(Cc4cccc(N5CCCCC5=O)c4)c4ccccc43)[C@@H]2C)cc1,1.08,0.176,0.0883,-2.37 (inactive),0.748,0.845,0.525,1.16,0.82,0.861
COCCOC(=O)N1C(=O)[C@@]2(c3ccccc31)[C@H](c1ccc(OCCO)cc1)N1[C@H](c3ccccc3)[C@H](c3ccccc3)OC(=O)[C@H]1[C@@H]2C(=O)Nc1nc2ccccc2s1,1.45,-0.223,0.414,0.579 (inactive),0.967,0.986,0.545,0.852,0.293,0.34
COc1ccc(C#Cc2ccc3c(c2)[C@]2(C(=O)N3)[C@H](C(=O)N3CCc4cc(OC)c(OC)cc4C3)[C@H]3C(=O)O[C@H](c4ccccc4)[C@H](c4ccccc4)N3[C@@H]2c2ccc(O)cc2)cc1,0.822,-0.29,-0.178,-0.00287 (inactive),0.851,1.29,0.537,0.957,0.513,-0.214
